Laboratory results published in PubChem BioAssay AID492990 (National Center for Advancing Translational Sciences (NCATS), 2010).
The source made the active and inactive calls.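 Rule for the calls: active = clear integrase inhibition at one or more tested doses, judged significant by the depositor; inactive = only baseline response.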

test system: HIV-1 integrase; assay: Gel-Based Assay for Inhibitors of HIV Integrase: Counterscreen for TDP1; conditions: recombinant HIV-1 integrase, 32P DNA gel densitometry; series mostly up to 333 µM
Protocol: HIV Integrase enables the HIV virus to integrate its genetic material into host cells's DNA. This particular assay was utilized as a counterscreen for inhibitors of human tyrosyl DNA phosphodiesterase I (Tdp1). See probe development summary bioassay AID 485312 for further details on the tdp1 inhibitors project.
HIV-1 integrase catalytic assay was carried out as previously described [Marchand et al. Methods in Enzymology 2001] by mixing 400 nM recombinant integrase with 20 nM [32P] radiolabeled DNA substrate in a buffer containing 50 mM MOPS, pH 7.2, 7.5 mM MgCl2, 14.3 mM 2-mercaptoethanol, and the drug of interest or 10% DMSO. Reactions were incubated at 37 degrees C for 1 h and quenched by the addition of an equal volume of gel loading dye (formamide with 0.25% bromophenol blue, 0.25% xylene cyanol and 5 mM EDTA). Reaction products were separated on a 16% polyacrylamide denaturing sequencing gel. Dried gels were exposed overnight and visualized using a Typhoon 8600 (GE Healthcare, Piscataway, NJ). Densitometry analyses were performed using the ImageQuant software from GE Healthcare.

| Compound | outcome |
| --- | --- |
| O=c1c2ccccc2nc2sc(Nc3ccc4c(c3)CCC4)nn12 | inactive |
| O=c1c2ccc(Br)cc2nc2sc(Nc3ccc4c(c3)CCC4)nn12 | inactive |
